Measured values reported in the supplement of paper PMC3334620.
The full ranking holds about 33,000 sequences; the median of “E-score (-0.5 to 0.5)” is about -0.054, and the highest 2% start at about 0.35. The sample as a whole holds a higher share of the highest values than the screen did.

These sequences were tested against T1, Stb5 (UniProt P38699) (assay: PBM E-score (8-mer binding enrichment) (E-score (-0.5 to 0.5)); higher = stronger / more preferred TF binding). Conditions: protein concentration: 200 nM; construct: GST-full length.
T1 sequence: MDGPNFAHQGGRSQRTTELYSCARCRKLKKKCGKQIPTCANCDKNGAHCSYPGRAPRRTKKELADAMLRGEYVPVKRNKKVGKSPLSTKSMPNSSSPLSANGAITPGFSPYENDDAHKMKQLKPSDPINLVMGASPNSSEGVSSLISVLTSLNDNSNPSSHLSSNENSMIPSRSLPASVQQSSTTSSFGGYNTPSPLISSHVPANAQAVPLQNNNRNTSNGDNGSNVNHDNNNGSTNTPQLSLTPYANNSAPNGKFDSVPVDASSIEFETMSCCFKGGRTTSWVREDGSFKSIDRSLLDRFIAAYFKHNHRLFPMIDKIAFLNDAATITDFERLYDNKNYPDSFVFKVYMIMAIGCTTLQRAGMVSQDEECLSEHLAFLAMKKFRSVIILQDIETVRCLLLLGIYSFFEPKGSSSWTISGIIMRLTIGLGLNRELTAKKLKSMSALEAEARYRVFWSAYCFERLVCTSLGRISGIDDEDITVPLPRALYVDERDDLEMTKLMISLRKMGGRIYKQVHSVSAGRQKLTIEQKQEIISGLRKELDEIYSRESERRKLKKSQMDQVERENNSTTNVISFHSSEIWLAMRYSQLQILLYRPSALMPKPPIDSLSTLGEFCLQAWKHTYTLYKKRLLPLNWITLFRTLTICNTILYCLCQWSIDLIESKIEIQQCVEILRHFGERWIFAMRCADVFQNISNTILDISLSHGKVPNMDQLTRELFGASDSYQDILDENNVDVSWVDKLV
Outline: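 Each ungapped eight-base word and its reverse complement, pooled, received an E-score from the Universal PBM Analysis Suite. Underlying scans, normalised with masliner, recorded fluorescent anti-GST bound to GST-tagged yeast transcription factors. These were applied at about 100-200 nM to universal all-10-mer Agilent arrays double-stranded by primer extension.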

Row | Sequence | PBM E-score
1 | CCTAACCC | 0.0781
2 | GGGCGCCC | 0.147
3 | GCAACTTA | -0.0671
4 | CATGCGGA | 0.167
5 | AACTTCAC | -0.293
6 | ACCGAACG | 0.308
7 | CATCCCCG | 0.264
8 | GGGACTGA | -0.172
9 | GTACTCCA | -0.229
10 | AGGTCGGA | 0.326
11 | ATCGGATA | 0.19
12 | CTCCGTCA | 0.297
13 | GTCCCGAA | 0.121
14 | CACCGCGC | 0.401
15 | GGGGTATA | 0.26
16 | CCGATGCG | 0.339
17 | CCCCCGAA | 0.213
18 | ACACGGTA | 0.144
19 | GGGGGTAA | 0.248
20 | CGCCGCTA | 0.412
21 | TCGGAAGA | 0.142
22 | GCTAAGTA | -0.0566
23 | CCCCCCCA | -0.263
24 | GCCCTTAC | -0.0337
25 | ACACCGGA | 0.402

Row | Sequence | PBM E-score
26 | ATGGACTC | -0.103
27 | CCACCGCA | 0.245
28 | ATAAGGCC | 0.359
29 | AATGCCCT | -0.168
30 | CCGCCCCC | 0.335
31 | GAAACGTA | -0.0447
32 | CATAAAGC | -0.0703
33 | ACCCCGGA | 0.308
34 | CAGCGGAG | 0.352
35 | ATAACGCG | 0.0524
36 | CGGCGGAG | 0.347
37 | CCCCGTGC | 0.375
38 | AAGCACCT | -0.21
39 | AGTCGTAC | -0.189
40 | ATTGGAAA | -0.0189
41 | ACGGCACA | 0.0761
42 | TGCCGACA | 0.298
43 | CACAACGG | 0.166
44 | AGGCCGCC | 0.324
45 | TGGTACCA | -0.0919
46 | CTTCAGTC | -0.0437
47 | GCCCAAGA | -0.114
48 | CAGCGGGG | 0.358
49 | AAACGCCA | -0.046
50 | CGGGCTTA | 0.473

Row | Sequence | PBM E-score
51 | GGCTATTA | -0.0171
52 | ACCGGGGG | 0.286
53 | AGCCATAC | -0.269
54 | ACTGAAGC | -0.111
55 | AAAACGTC | -0.179
56 | ATCGCAAC | -0.0557
57 | CCACCGGG | 0.26
58 | AAGCCCCC | 0.00224
59 | GATAACGA | -0.102
60 | CACCGCTA | 0.388
61 | TCCCCCGA | 0.263
62 | ACATACCG | 0.28
63 | AGCAGTTA | -0.194
64 | CCATTTAA | -0.073
65 | AAAGGACT | -0.0879
66 | ATAAACCC | 0.373
67 | GCCGACAC | 0.239
68 | CACAATGA | -0.244
69 | ACCCCGGG | 0.392
70 | CGTCCGGC | 0.275
71 | AACCGCTA | 0.0216
72 | CACTACTA | -0.117
73 | AAAGCCCG | 0.457
74 | ATGCCGTC | 0.352
75 | CGGGTTAC | 0.0485

Row | Sequence | PBM E-score
76 | AAATCCGC | 0.354
77 | AAAGCCCC | 0.246
78 | ACACCGGC | 0.4
79 | TCAGCAGA | -0.329
80 | AAAATCAC | -0.092
81 | AATTCCGA | 0.265
82 | ACTCCGGA | 0.355
83 | AGCTAGGG | -0.0617
84 | CGGCCATA | 0.376
85 | GAACCATC | -0.135
86 | AATACCCT | -0.00882
87 | ACACCGAG | 0.369
88 | AACCCCCG | 0.401
89 | AAGGGCAT | -0.336
90 | CTGCCCGC | 0.06
91 | CAGCCGCG | 0.0138
92 | ACCCGCCG | 0.318
93 | CATTGAGC | -0.032
94 | CGGCGTCC | 0.277
95 | AGGGGGGA | -0.38
96 | ACCGATGA | 0.264
97 | CGTTCCGA | 0.00452
98 | ATGAGCTC | -0.262
99 | CGGTGAAG | 0.12
100 | GCAATGCA | -0.0992

Row | Sequence | PBM E-score
101 | CGGTATAG | 0.179
102 | ACACCGTC | 0.424
103 | CCGATACA | 0.28
104 | AGACAGGG | -0.161
105 | ATCCCGAC | 0.39
106 | GGCTCTTA | 0.0283
107 | ATCACCAG | -0.0626
108 | GTAGTAAC | 0.12
109 | AGACCAGG | -0.149
110 | AGGTTCAC | -0.164
111 | GAGTTCGC | 0.0473
112 | CGGACTTC | 0.374
113 | GCCCTACC | -0.0725
114 | CCCCGATC | 0.374
115 | AACCGTTC | 0.128
116 | CGCATTTC | -0.0467
117 | CTGCTAGA | 0.0321
118 | ACGGAGAT | 0.403
119 | AACGGATC | 0.16
120 | CCCCCCGC | 0.068
121 | GAGCGGAC | 0.376
122 | TGACCTAA | -0.117
123 | CCCGCACG | 0.325
124 | GGCAGTAC | 0.0214
125 | AAATACCC | 0.279

Row | Sequence | PBM E-score
126 | CCGCGCGA | 0.168
127 | GAAGGTCA | -0.15
128 | AACGCCAT | -0.106
129 | CCAGAAGC | 0.0499
130 | TTGGACAA | -0.195
131 | GTCACCGA | 0.285
132 | ACTCCGTG | 0.352
133 | AATCTCCT | -0.0106
134 | GCGGTGTA | 0.421
135 | GGCGGGAA | 0.287
136 | CACTCTCA | -0.237
137 | AACCTTCC | -0.135
138 | TCAATCCA | -0.0437
139 | CACACCGA | 0.344
140 | AGGCCGAC | 0.406
141 | ATACCAGA | -0.177
142 | CCGCTCCG | 0.361
143 | GGGGTTAC | 0.397
144 | CATGTTCA | -0.334
145 | AGGGTATA | 0.217
146 | ATCGGTGA | 0.366
147 | TACGGTGA | 0.16
148 | GGGATGAA | 0.0485
149 | CCGGTGTC | 0.408
150 | CATGCCGA | 0.168

Row | Sequence | PBM E-score
151 | ACGGAGCT | 0.373
152 | CCGGGTGA | 0.179
153 | CACCGATC | 0.359
154 | TCCCACAA | 0.0012
155 | TACTACAA | -0.0615
156 | AATCGGTG | 0.405
157 | ATAAATCA | -0.129
158 | AGACACCC | -0.231
159 | AGGGAATA | 0.0674
160 | ACGTCATC | -0.115
161 | GCGCCAGC | 0.112
162 | ATGCGGGC | 0.087
163 | GGCACTGA | 0.00323
164 | CGACCCGA | 0.117
165 | CGGGCTCC | 0.0609
166 | CGCGGAGA | 0.287
167 | AAATAGAT | 0.104
168 | ACCCCAGC | -0.0864
169 | ACGGGGCT | 0.366
170 | ATCCTTTC | -0.195
171 | CATCCCGC | 0.155
172 | AACACCCT | -0.128
